PubChem BioAssay (EPA / NIEHS)
Inconclusive results are not listed. Calls of active or inactive are those of the source. How the source made its calls: active means hit-call score of the fitted dose curve at least 0.9, where 1 is the maximum; inconclusive means response in the unintended direction; inactive means score below 0.9.

Tested on: not listed separately
Test: ATG_GAL4_TRANS: Attagene TRANS-FACTORIAL HepG2 Assay for GAL4 (Internal Marker) (AID 2282976)
Conditions: HepG2 Attagene TRANS GAL4 internal marker reporter
Summary of the method: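 RT-PCR/capillary electrophoresis readout of reporter mRNA. HepG2, transient MRTU transfection (GAL4-UAS reporters), 24 h compound exposure. Background-control endpoint, positive direction vs DMSO baseline.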

outcome, inactive:
CC(C)CCO
O=C(O)c1cccc(Oc2ccccc2)c1
CCC(C)(C)C(=O)O[C@H]1C[C@@H](C)C=C2C=C[C@H](C)[C@H](CC[C@@H]3C[C@@H](O)CC(=O)O3)[C@H]21
O=P(OC(CCl)CCl)(OC(CCl)CCl)OC(CCl)CCl
CCCCCCCCO
O=c1[nH]c2ccc(S(=O)CCN3CCC(Cc4ccc(F)cc4)CC3)cc2o1 (configuration not stated)
COc1ccc2sc(C(=O)Nc3nnn[nH]3)c(OC(C)C)c2c1
CCn1nc(Cc2ccccc2)cc1C1CCN(C[C@H]2C[C@H](N(C)[C@@H](C(=O)O)C(C)C)C[C@@H]2c2cccc(F)c2)CC1

Target: Estrogen-related receptor gamma (Homo sapiens) (UniProt P62508)
Test: ATG_ERRg_TRANS: Attagene TRANS-FACTORIAL HepG2 Assay for human Estrogen-Related Receptor gamma (ERRg) (AID 2282977);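 further: hits increase reporter signal over DMSO so potencies reflect activators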
Conditions: HepG2 Attagene TRANS reporter, ERRg transactivation
Summary of the method: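 Readout: fluorescent reporter-mRNA fragments resolved by capillary electrophoresis after RT-PCR and HpaI cut. Cells: transiently transfected HepG2 carrying GAL4-UAS reporters driven by exogenous NR-Gal4 chimeras, dosed 24 h. Activity fitted upward relative to DMSO baseline.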

Estrogen-related receptor gamma (Homo sapiens), sequence (P62508 whole entry, looked up): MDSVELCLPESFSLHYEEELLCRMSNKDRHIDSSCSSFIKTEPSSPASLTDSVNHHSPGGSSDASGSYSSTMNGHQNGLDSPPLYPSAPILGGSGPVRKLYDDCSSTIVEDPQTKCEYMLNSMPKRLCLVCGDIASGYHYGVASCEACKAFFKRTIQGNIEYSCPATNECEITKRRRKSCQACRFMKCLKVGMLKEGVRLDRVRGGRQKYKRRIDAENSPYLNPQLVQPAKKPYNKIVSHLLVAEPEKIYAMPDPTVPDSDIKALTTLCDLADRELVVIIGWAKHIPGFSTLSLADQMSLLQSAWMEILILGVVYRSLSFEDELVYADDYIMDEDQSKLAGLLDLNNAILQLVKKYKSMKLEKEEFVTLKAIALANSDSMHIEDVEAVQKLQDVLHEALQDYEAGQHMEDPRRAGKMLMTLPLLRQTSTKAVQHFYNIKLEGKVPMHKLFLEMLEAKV

outcome, inactive:
CN(C)c1ccc(Cc2ccc(N(C)C)cc2)cc1
CCOC(=O)c1ccc(C2CCC(NC[C@H](O)COc3ccc(O)c(NS(C)(=O)=O)c3)CC2)cc1 (some centres not stated)
O=c1[nH]c2ccc(S(=O)CCN3CCC(Cc4ccc(F)cc4)CC3)cc2o1 (configuration not stated)
COc1ccc2sc(C(=O)Nc3nnn[nH]3)c(OC(C)C)c2c1
